Assay outcomes: PubChem BioAssay, National Center for Advancing Translational Sciences (NCATS)
Compounds with a hit are over-represented: about 22% of the library has one in this group of screens.
Pf growth 96h = Primary qHTS for delayed death inhibitors of the malarial parasite plastid, 96 hour incubation; 6.9% of 320,000 active; P. falciparum luciferase reporter growth, 96 h; Potency, µM (highest dose often 28.7 µM), for the others: at the highest dose activity change, negative = inhibition, most hits filed as inhibitors; note: potency is the fitted concentration of half-maximal effect; % is set by controls: 0 for no effect and ±100 for the full control effect
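Plates of compound plus infected erythrocytes (2% hematocrit, 0.05% parasitemia final) incubate 96 hours, 37 C, 5% CO2. Detection reagent added; reduced luminescence from the parasites' luciferase reporter flags inhibition.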
Pf growth 48h = Primary qHTS for delayed death inhibitors of the malarial parasite plastid, 48 hour incubation; Potency, µM (highest dose often 28.7 µM), for inactives: top-dose activity change, negative = inhibition, most hits filed as inhibitors; AID 504832, 2011; P. falciparum luciferase growth in erythrocytes, 48 h; 5.9% of 310,000 active; note: potency is the fitted concentration of half-maximal effect; % is set by controls: 0 for no effect and ±100 for the full control effect
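Here the parasites carry a stable luciferase gene and grow inside erythrocytes in Albumax-based RPMI medium with compound for one erythrocytic cycle. Activity is scored as loss of luminescent signal.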
LmPK inhibitor = qHTS Assay for Inhibitors of Leishmania Mexicana Pyruvate Kinase (LmPK). Potency, µM (highest dose often 57.5 µM), without a hit: at the highest dose activity change, negative = inhibition, hits mostly inhibitors. purified LmPK, Kinase-Glo ATP luminescence, 1 h. 0.37% of 290,000 active. AID 1721, 2009. Q27686; note: potency is the fitted concentration of half-maximal effect; % is set by controls: 0 for no effect and ±100 for the full control effect
Target sequence (Q27686 whole entry, looked up): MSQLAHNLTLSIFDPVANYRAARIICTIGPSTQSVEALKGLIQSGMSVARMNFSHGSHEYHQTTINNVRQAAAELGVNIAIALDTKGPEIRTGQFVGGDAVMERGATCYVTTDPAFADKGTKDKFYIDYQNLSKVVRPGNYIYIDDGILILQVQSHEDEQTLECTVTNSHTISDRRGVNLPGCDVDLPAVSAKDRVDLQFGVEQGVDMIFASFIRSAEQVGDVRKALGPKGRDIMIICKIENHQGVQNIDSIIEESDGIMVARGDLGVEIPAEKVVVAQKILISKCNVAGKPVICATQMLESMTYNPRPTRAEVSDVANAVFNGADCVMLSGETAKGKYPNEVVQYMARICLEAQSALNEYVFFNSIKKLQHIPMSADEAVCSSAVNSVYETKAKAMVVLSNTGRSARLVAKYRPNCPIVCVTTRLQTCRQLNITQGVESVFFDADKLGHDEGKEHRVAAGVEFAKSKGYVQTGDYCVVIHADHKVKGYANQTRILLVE
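In 50 mM imidazole pH 7.2 with 7 mM MgCl2, LmPK (0.1 nM) turned over PEP (0.5 mM) and ADP (0.1 mM) for 1 h at room temperature. Luciferase read-out of ATP.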
Cycloheximide cs = Cycloheximide Counterscreen for Small Molecule Inhibitors of Shiga Toxin; AID 2314, 2010; cell reporter, cycloheximide protein synthesis inhibition counterscreen; 12% of 300,000 active; max response, %; in the data active = max response mostly above about 13%, no sharp cut-off; inactive = mostly below about 14%; note: read at 38.3 µM for the half of the compounds with a filed dose; 0% is about no effect
Shiga inhibitor = A qHTS for Small Molecule Inhibitors of Shiga Toxin | AID 2315, 2010 | inhibition, % at 38.7 µM | 9.2% of 290,000 active | Vero cells, Shiga toxin protein synthesis inhibition reporter; in the data active = inhibition mostly above about 28%, no sharp cut-off; inactive = mostly below about 43%; note: 0% is about no effect
* hit, by the source's call; ? = inconclusive; · = not tested or not shown; ! = not active in a repeat; [ ] = remark or other dose. Unless noted, calls come from the whole dose curve; as a rule, active = well fitted inhibition curve with a large enough effect; inconclusive = small, poorly fitted or top-dose-only effect, or another doubt; inactive = no such curve, though single readings can be large or run the other way.

SMILES	Pf growth 96h	Pf growth 48h	LmPK inhibitor	Cycloheximide cs	Shiga inhibitor
CC(C)C(=O)Nc1ccc2nn(-c3ccccc3)nc2c1	51%[5.75 µM]	60%	-2%	39*	103*
Cc1ccc(S(=O)(=O)c2nnn3c2nc(NC2CCN(Cc4ccccc4)CC2)c2ccccc23)cc1C	?	2.9µM*	6%	7	-5
COc1ccc(C(C(=O)NCc2ccccc2)N(C(=O)c2snc(C(N)=O)c2N)c2ccccc2OC)cc1 (centres undefined)	-15%	5.2µM*	8%	-6	-6
C/C(=N\NC(=O)Cc1ccc(F)cc1)c1ccc(O)cc1	10%	-4%	3%	8	-8
CC(NC(=O)COc1ccc(-c2nnco2)cc1)c1ccc(Cl)cc1Cl (centres undefined)	13µM*	?	3%	-3	-3
CCOC(=O)CNC(=O)CSc1nnc(-c2ccco2)n1Cc1ccco1	8.3µM*	39%	2%	7	-2
CC1CC=CC2C1C(=O)N(Cc1ccccc1)C2c1ccc(F)c(/C=C/c2ccccc2)c1 (centres undefined)	·	·	·	20	28
Cc1ccc(C)n1-c1ccc(C(=O)/C=C/N(C)C)cc1	15µM*	?	-11%	16	38
CCCCCC(C)N (centres undefined)	12µM*	?	·	·	·
CCOC(=O)Cn1c(N2CCOCC2)nc2c1c(=O)[nH]c(=O)n2C	12µM*	-7%	-9%	-3	8
Cc1ccc(CNc2oc(-c3ccco3)nc2C#N)cc1	0%	-16%	3%	10	15
O=C1NC(c2ccccc2)C(C(=O)c2cccs2)=C1O (centres undefined)	12µM*	13%	1%	6	15
Cc1ccc(S(=O)(=O)/N=C(/Nc2cccc3ccccc23)c2ccc(F)cc2)cc1	17%	19%	0%	3	-3
CCN(CC(=O)NCCCN1CCOCC1)S(=O)(=O)c1ccc(F)cc1	13%	20%	11%	-6	-5
COC(=O)C1=C(C(=O)OC)[C@@H]2N(C)c3ccc(OC)cc3[C@@]23C[C@@H](C(=O)OC)N(C(=O)COCc2ccccc2)C3=N1	·	·	1%[11.5 µM]	·	·
Cc1cc(=O)n2nc(N3CCC(C(=O)NC(C)c4ccccc4)CC3)sc2n1 (centres undefined)	·	-7%	1%	-8	9
CC1CCCCC1Nc1nc2ccc(Cl)cc2n2cnnc12 (centres undefined)	-5%	?	1%	11	25
CCC1CCc2sc(C(=O)O)cc2C1 (centres undefined)	3.3µM*	6%	3%	-3	-13
COc1c(F)c(F)c(C(=O)Nc2ccc(NC(=O)Cc3ccccc3)cc2)c(F)c1F	6%	-1%	-2%	-3	-2
Cc1cccc(/C(N)=N/OC(=O)c2cccnc2)c1	2%	3%	22µM*	33*	103*
CC1CCc2c(C(=O)NCc3cccnc3)csc2C1 (centres undefined)	31%	28%	1%	6	-7
C=CCNC(=O)NC(=O)COC(=O)CNS(=O)(=O)c1ccc(F)c(F)c1F	-16%	39%	-4%	-6	-11
Cn1c(=O)n(C)c2cc(/C=N/n3cnnc3)ccc21	5.9µM*	23%	-5%	-1	8
O=C(Nc1ccccn1)C1CCN(C(=O)Nc2ccccc2)CC1	5%	11%	·	·	·
O=C(NCCCCO)c1ccc2c3c(cccc13)CC2	?	5%	-1%	2	14
SMILES	Pf growth 96h	Pf growth 48h	LmPK inhibitor	Cycloheximide cs	Shiga inhibitor
CCOC(=O)[C@@H]1[C@H]2COc3ccccc3[C@H]2N2C(=O)N(c3ccc(Cl)cc3)C(=O)[C@@]12C	?	-40%	-2%	-2	-8
COc1ccc(/C(O)=C2/C(=O)C(=O)N(CCCN3CCOCC3)C2c2ccc(N(C)C)cc2)cc1 (centres undefined)	?	-2%	11%	-2	·
O=C(Nc1cc(C(=O)N2CCCC2)ccc1N1CCCC1)c1ccccc1	·	18%	-10%	-1	4
O=C(Cc1c[nH]c2ccccc12)NCc1ccncc1	2%	8%	-2%	-1	-6
COc1ccc(N=Cc2nc(-c3ccco3)oc2O)cc1	9%	-13%	-14%	51*	102*
Cc1c(N=N/C(C(=O)Nc2ccccc2)=C(/O)c2ccccc2)c(=O)n(-c2ccccc2)n1C	3.7µM*	?	0%	11	-2
O=C(CSc1nnc(SCc2ccc(Cl)cc2)s1)N/N=C/c1c(Cl)cccc1Cl	?	?	-2%	-3	-9
O=C(Cn1nnc2ccccc21)OCC(=O)c1ccc(F)cc1	38%	-1%	0%	9.4*	13
COC(CNC(=O)c1cc(C)nn1-c1ccccc1)OC	·	·	5%	2	19
CCOC(=O)c1ccccc1NC(=S)N1CC(C)CC(C)C1 (centres undefined)	?	2.9µM*	3%	-3	-3
Cc1cccc(C(C)C)c1NC(=O)c1cccnc1	12µM*	15%	-5%	-1	2
Cc1ccccc1-c1cc(-c2ccccc2O)on1	-52%	193%	-23%	52*	76*
C=CCOc1ccc(CNCc2cccnc2)cc1OCC	321%	25%	-2%	2	-6
O=C(O)/C(=C\c1ccc(Br)cc1)c1ccc(S(=O)(=O)N2CCCCC2)s1	-30%	12%	1%	-7	-13
O=c1c2ccccc2ncn1-c1ccc(Cl)cc1	123%	108%	-2%	29*	42*!
Cc1c(Cl)cccc1NC(=O)c1cc(-c2ccco2)on1	168%	42%	-5%	36	54*
NC(=O)c1nnn(-c2cccc(C(F)(F)F)c2)c1-c1ccccc1	13%	16%	2%	5	-11
COc1ccc2c(=O)c(C(=O)NCCc3ccccc3)c[nH]c2c1	-16%	2%	0%	25*	18*
O=C(COC(=O)c1ccc(Br)cc1)NCc1ccc(F)cc1	14%	8%	4%	-1	-23
Cc1ccc(C)c(OCc2cc(C(=O)N(C)Cc3nccs3)no2)c1	?	-4%	1%	23*	52*
Cc1ccc(-c2csc(N/N=C/C=C/c3ccccc3)n2)cc1	0%	?	2%	16*	49
O=C(O)C1C2C=CC3(CN(c4cccc(C(F)(F)F)c4)C(=O)C13)O2 (centres undefined)	10µM*	1%	6%	-5	-10
CC1=C(C#N)C(NC(=O)c2cccc(Cl)c2)(C(F)(F)F)C(=O)N1 (centres undefined)	33%	-7%	0%	-4	-6
COC(=O)c1csc(S(=O)(=O)N2CCOCC2)c1OC	-13%	-12%	1%	1	4
COc1ccc(C(=O)Nc2cc(C)cc(C)c2)cc1S(=O)(=O)N1CCOCC1	15%	-8%	1%	9	-16
CCOC(=O)C(C)Sc1cc(CS(=O)(=O)c2ccccc2)nc(-c2ccccc2)n1 (centres undefined)	10µM*	23%	-1%	-2	-7
C[C@H](NC(=O)[C@@H]1CSC2c3ccccc3C(=O)N21)C(=O)NC1CCCCC1 (some centres undefined)	?	-9%	0%	4	2
